Here are results for 12 molecules from PubChem BioAssay (Tox21).

A short description of assay [1]: Nuclear factor erythroid 2-related factor 2/antioxidant responsive element (Nrf2/ARE) small molecule agonists: qHTS cell viability counter screen in human keratinocytes (AID 1919968; active = well fitted curve in the direction sought with a large enough effect in the repeat runs; an effect the other way counts as inactive or inconclusive; also: nearly all actives have a fitted effect of over 55% in size; also: potency is read from the fitted curve at half-maximal effect). The procedure, abridged:
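Viability counter-screen: KeratinoSens reporter cells, DMSO-delivered compounds, 23 h at 37 C, CellTiter-Fluor fluorescence.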
(In general: Quantitative high-throughput screening tests each substance at several concentrations.)

The nature of assay [2]: Nuclear factor erythroid 2-related factor 2/antioxidant responsive element (Nrf2/ARE) small molecule agonists: luciferase reporter gene qHTS assay in human keratinocytes (AID 1919969; also: nearly all actives have a fitted effect of over 35% in size; also: potency is read from the fitted curve at half-maximal effect). (In general: Reporter assays use an easily measured gene product as a stand-in for the process of interest.)
Assay [3] has as its target Gonadotropin-releasing hormone receptor (Homo sapiens) (UniProt P30968). The experiment in a line: Human gonadotropin-releasing hormone receptor (GnRHR) small molecule agonists, calcium flux assay in GnRHR-HEK293 cells (AID 1920063). Also: nearly all actives have a fitted effect of over 35% in size. The method in brief: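 Tox21-format agonist screen using human GnRHR-expressing HEK293 cells and a fluorescent calcium dye; kinetic 3-min fluorescence reading after compound addition, 15-point concentration series run in triplicate.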
Background: Calcium flux is commonly read through the fluorescence of an indicator in the cells.

Assay [4] has as its target KiSS-1 receptor (Homo sapiens) (UniProt Q969F8). The experiment in a line: Human kisspeptin (KISS1R) small molecule agonists, calcium flux assay in KISS1R-HEK293 cells (AID 1920064; active = well fitted curve in the direction sought with a large enough effect in the repeat runs; an effect the other way counts as inactive or inconclusive). The procedure, abridged:
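Intracellular calcium mobilization in KISS1R-HEK293 cells was recorded by fluorescence (Ex/Em 480/540) for 3 min following compound addition to cells pre-loaded 1 h with calcium dye.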

A short description of assay [5]: p53 small molecule agonists, cell-based qHTS assay with rat liver microsomes (AID 1963578). The method in brief: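 Read-out is beta-lactamase reporter fluorescence (LiveBLAzer, 2 h, room temperature, dark) in p53RE-bla cells treated 16 h at 37 C with compound, rat liver microsomes and NADPH, both 0.5 mg/mL final.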
A short description of assay [6]: p53 small molecule agonists, cell-based qHTS assay with human liver microsomes: qHTS cell viability counter screen (AID 1963579). Also: nearly all actives have a fitted effect of over 45% in size. The procedure, abridged:
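Cells carrying the p53 response-element beta-lactamase reporter are treated for 16 h at 37 C with test compounds in the presence of human liver microsomes and NADPH (both 0.5 mg/mL final); ATP-based CellTiter-Glo luminescence then reports viability.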

Assay [7] can be described thus: p53 small molecule agonists, cell-based qHTS assay with rat liver microsomes: qHTS cell viability counter screen (AID 1963580). Also: nearly all actives have a fitted effect of over 45% in size. The procedure, abridged:
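p53RE-bla HCT-116 cells were exposed 16 h at 37 C to compounds with rat liver microsomes (0.5 mg/mL) and NADPH (0.5 mg/mL). Viability was measured in the same wells as ATP content by CellTiter-Glo luminescence.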

A short description of assay [8]: p53 small molecule agonists, cell-based qHTS assay: qHTS cell viability counter screen (AID 1963581). Also: nearly all actives have a fitted effect of over 45% in size. Also: potency is read from the fitted curve at half-maximal effect. The procedure, abridged: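 Compounds are pinned onto HCT-116 p53RE-bla cells and left 16 h at 37 C. Following the reporter FRET read, ATP is quantified by CellTiter-Glo luminescence after 30 min at room temperature.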
Assay [9] in a line: p53 small molecule agonists, cell-based qHTS assay (AID 1963582; active = well fitted activation curve with a large enough effect in the signal ratio in the repeat runs, not every such curve was filed as active; the % refers to the signal ratio). The method in brief: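 Agonist activity was scored from beta-lactamase FRET fluorescence in p53RE-bla cells treated 16 h at 37 C with compounds in DMSO, substrate incubation being 2 h at room temperature.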
For assay [10], the target named is 5-hydroxytryptamine receptor 2A (Homo sapiens) (UniProt P28223). Put plainly: 5-hydroxytryptamine receptor 2A (HTR2A) small molecule antagonists, cell-based qHTS assay (AID 1963586). Also: nearly all actives have a fitted effect of over 45% in size. The procedure, abridged: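 Antagonist-mode intracellular calcium assay: DOI (4 nM) added after 5 min compound pre-incubation at room temperature to dye-loaded HTR2A-CHO cells. Fluorescence followed for 3 min, sampled every second.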

Assay [11] has the same target. The experiment in a line: 5-hydroxytryptamine receptor 2A (HTR2A) small molecule agonists, cell-based qHTS assay (AID 1963587). Also: nearly all actives have a fitted effect of over 30% in size. The method in brief:
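CHO cells stably expressing human HTR2A, plated 18 h, loaded with calcium dye 1 h at 37 C. Agonist mode: compounds added and intracellular calcium fluorescence recorded kinetically for 2 min at 1 sec intervals.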

Assay [12] addresses Muscarinic acetylcholine receptor M1 (Homo sapiens) (UniProt P11229). The experiment in a line: Cholinergic receptor muscarinic 1 (CHRM1) small molecule antagonists, cell-based qHTS assay (AID 1963588). Also: nearly all actives have a fitted effect of over 40% in size. The procedure, abridged:
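CHRM1-CHO calcium-flux assay, antagonist mode. Cells were seeded 18 h, dye-loaded 1 h at 37 C and given compound for 5 min at RT, then acetylcholine was added at 50nM. FDSS fluorescence was read 3 min; 15 concentrations, three runs.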

Assay [13] has the same target. The experiment in a line: Cholinergic receptor muscarinic 1 (CHRM1) small molecule agonists, cell-based qHTS assay (AID 1963589). Also: nearly all actives have a fitted effect of over 35% in size. The method in brief: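 Stable CHRM1-CHO cells (human receptor) were incubated 18 h, dye-loaded for 1 h at 37 C and exposed to test compounds for agonist activity, with calcium-dependent fluorescence followed kinetically.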
Assay [14] is described as follows: cAMP Responsive Elements (CRE) small molecule agonists, cell-based qHTS assay (AID 1963590). The method in brief:
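FRET-based beta-lactamase readout (LiveBLAzer B/G, 2 h RT) quantified CRE activation in HEK 293T CRE-bla cells after 3 h treatment with DMSO-dissolved compounds.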

Assay [15] in a line: cAMP Responsive Elements (CRE) small molecule antagonists, cell-based qHTS assay (AID 1963591; active = well fitted inhibition curve with a large enough effect in the signal ratio in the repeat runs, not every such curve was filed as active; the % refers to the signal ratio). The procedure, abridged: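 qHTS in CRE-bla HEK 293T cells: compound in DMSO, then 0.25 uM NKH477 (final), 3 h at 37 °C/5% CO2; beta-lactamase FRET read-out after 2 h substrate incubation.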
Assay [16] deals with Beta-2 adrenergic receptor (Homo sapiens) (UniProt P07550). The experiment in a line: Adrenergic beta2 receptor (ADRB2) small molecule antagonists, cell-based qHTS assay (AID 1963592). Also: nearly all actives have a fitted effect of over 50% in size. Also: potency is read from the fitted curve at half-maximal effect. As to activity change, negative = inhibition: series mostly up to about 92 µM. The procedure, abridged: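 Cells (CHO, stable ADRB2 overexpression) incubated 18-20hr at 37C; compounds added from DMSO; agonist mix (1nM isoproterenol, 100uM IBMX, 25uM Ro-20-1724) added; 0.5hr RT; d2-cAMP and anti-cAMP-cryptate added; 1hr RT; 665/615 nm read.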

The target in assay [17] is D(2) dopamine receptor (Homo sapiens) (UniProt P14416). Put plainly: Dopamine D2 receptor (DRD2) small molecule agonists, cell-based qHTS assay (AID 1963594). Also: nearly all actives have a fitted effect of over 35% in size. The procedure, abridged: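 HEK293 cells stably expressing human DRD2, pre-treated with PDE inhibitor Ro20-1724 (0.1 mM final) and compound 10 min at room temperature, then stimulated with NKH477 (200nM […]) for 30 min. cAMP read by HTRF (665/620 nm).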

Assay [18] can be described thus: G protein-coupled receptor (GPCR) small molecule agonists, calcium flux assay: HEK293 wild type cell line counter screen (AID 1920065). The procedure, abridged:
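In this agonist-mode screen, ATP is the positive control and DMSO the vehicle. Cells grow 18 h before a 1 h dye incubation at 37 C; signal is taken at Ex/Em 480/540 over 3 min.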

Assay [19] addresses D(2) dopamine receptor (Homo sapiens) (UniProt P14416). Put plainly: Dopamine D2 receptor (DRD2) small molecule antagonists, cell-based qHTS assay (AID 1963595; active = well fitted inhibition curve with a large enough effect in the signal ratio in the repeat runs, with a control signal flat; the % refers to the signal ratio). The procedure, abridged:
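HEK293 cells stably expressing DRD2 were preincubated with 0.1 mM Ro20-1724, then with compound for 10 min at room temperature. Cells were stimulated with 200 nM NKH477 plus 12 nM quinpirole for 30 min, and cAMP was read by HTRF.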

A number with no mark means an inactive call. Inconclusive results are not listed. The source made the active and inactive calls. Unless noted, calls follow the shape of the full dose curve.
% is scaled to controls: 0 for no effect and ±100 for the full control effect.

Sequence of Beta-2 adrenergic receptor (Homo sapiens) (P07550 whole entry, looked up): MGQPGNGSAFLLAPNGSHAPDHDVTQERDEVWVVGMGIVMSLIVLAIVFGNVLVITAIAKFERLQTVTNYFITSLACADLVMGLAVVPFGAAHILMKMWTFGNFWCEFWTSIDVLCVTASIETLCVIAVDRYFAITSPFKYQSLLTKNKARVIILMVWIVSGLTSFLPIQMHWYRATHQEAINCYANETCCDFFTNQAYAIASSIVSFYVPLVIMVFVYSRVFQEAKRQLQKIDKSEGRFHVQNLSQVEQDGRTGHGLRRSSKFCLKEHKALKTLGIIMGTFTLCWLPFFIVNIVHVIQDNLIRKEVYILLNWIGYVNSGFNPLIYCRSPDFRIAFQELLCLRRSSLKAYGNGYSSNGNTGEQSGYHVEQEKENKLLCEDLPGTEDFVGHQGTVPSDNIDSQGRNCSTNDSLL
Sequence of Muscarinic acetylcholine receptor M1 (Homo sapiens) (P11229 whole entry, looked up): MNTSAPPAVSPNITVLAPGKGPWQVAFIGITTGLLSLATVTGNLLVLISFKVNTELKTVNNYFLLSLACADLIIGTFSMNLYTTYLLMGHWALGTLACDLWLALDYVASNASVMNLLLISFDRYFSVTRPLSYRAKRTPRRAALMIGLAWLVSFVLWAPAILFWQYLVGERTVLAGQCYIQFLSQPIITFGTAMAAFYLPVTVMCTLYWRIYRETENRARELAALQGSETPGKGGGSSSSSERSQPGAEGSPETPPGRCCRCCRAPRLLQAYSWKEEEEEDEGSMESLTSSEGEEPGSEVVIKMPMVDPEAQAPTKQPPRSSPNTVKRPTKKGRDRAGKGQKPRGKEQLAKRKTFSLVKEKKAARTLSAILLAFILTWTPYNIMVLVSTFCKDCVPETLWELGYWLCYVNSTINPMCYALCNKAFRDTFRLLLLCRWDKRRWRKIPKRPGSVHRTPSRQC
Sequence of D(2) dopamine receptor (Homo sapiens) (P14416 whole entry, looked up): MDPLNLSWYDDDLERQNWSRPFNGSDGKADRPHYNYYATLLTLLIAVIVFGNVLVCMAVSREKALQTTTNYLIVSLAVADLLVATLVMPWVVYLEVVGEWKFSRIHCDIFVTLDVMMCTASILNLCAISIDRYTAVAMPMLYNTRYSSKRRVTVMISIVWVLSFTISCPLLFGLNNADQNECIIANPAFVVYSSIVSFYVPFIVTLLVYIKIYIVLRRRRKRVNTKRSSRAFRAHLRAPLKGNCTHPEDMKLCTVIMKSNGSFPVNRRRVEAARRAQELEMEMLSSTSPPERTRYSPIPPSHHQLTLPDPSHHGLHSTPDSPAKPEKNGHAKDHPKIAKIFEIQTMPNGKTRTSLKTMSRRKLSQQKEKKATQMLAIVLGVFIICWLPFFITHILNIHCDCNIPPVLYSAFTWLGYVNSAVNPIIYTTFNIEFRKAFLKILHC
Sequence of Gonadotropin-releasing hormone receptor (Homo sapiens) (P30968 whole entry, looked up): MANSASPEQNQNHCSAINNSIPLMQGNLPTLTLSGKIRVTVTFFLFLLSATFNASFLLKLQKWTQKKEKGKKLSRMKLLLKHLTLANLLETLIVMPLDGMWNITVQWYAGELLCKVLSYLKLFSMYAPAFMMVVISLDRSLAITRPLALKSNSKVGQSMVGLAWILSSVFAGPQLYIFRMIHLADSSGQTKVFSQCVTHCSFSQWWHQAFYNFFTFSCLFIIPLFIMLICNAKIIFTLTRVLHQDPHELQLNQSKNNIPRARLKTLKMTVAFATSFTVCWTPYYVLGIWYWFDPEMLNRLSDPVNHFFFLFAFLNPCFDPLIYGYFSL
Sequence of 5-hydroxytryptamine receptor 2A (Homo sapiens) (P28223 whole entry, looked up): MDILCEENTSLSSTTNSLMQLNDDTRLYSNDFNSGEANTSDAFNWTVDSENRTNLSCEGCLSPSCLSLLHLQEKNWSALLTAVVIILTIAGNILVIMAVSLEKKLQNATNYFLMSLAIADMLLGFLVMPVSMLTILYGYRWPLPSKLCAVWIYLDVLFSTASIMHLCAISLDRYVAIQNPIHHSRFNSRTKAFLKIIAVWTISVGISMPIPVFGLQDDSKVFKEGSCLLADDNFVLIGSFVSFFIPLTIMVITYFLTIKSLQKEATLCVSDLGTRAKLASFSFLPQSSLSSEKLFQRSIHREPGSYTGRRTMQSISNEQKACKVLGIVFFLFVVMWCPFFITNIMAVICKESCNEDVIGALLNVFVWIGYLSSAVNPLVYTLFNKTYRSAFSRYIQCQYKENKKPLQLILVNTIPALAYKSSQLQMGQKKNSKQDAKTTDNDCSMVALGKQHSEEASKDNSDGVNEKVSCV
Sequence of KiSS-1 receptor (Homo sapiens) (Q969F8 whole entry, looked up): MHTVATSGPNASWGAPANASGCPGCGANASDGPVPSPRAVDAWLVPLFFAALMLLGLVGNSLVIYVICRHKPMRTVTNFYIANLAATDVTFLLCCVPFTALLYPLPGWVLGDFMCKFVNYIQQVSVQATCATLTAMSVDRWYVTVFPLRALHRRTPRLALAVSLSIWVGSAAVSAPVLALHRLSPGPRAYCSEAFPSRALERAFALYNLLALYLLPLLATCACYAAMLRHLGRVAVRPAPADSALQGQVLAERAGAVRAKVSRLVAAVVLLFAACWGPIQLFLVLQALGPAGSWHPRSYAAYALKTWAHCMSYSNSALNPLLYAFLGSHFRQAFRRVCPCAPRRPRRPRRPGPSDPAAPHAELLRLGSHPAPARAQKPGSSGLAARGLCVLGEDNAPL

In the case of `CCCCCCCCCCCCCCCCN(C)C`, the activity change, negative = cytotoxicity in assay [1] was 3.36% [at 8.39 µM]; in [6], -6.23% [at 5.99 µM]; in assay [7], 1.34% [at 5.99 µM]; in assay [8], 8.26% [at 5.99 µM]. Also, the activity, positive = activation in [2] was -0.511% [at 8.39 µM]. Also, in assay [3], the activity change is -0.722% [at 5.22 µM, hits give high values]. The activation in assay [4] was 5.47% [at 6.97 µM]; in assay [5], -0.0918% [at 5.99 µM]; in assay [9], 9.5% [at 5.99 µM]; in assay [11], 3.51% [at 7.02 µM]; in assay [13] it was 0.295% [at 6.97 µM]; in assay [14], -1.13% [at 8.39 µM]. Moreover, in assay [17], the activation was -3.52% [at 8.39 µM]. The results for the activity, negative = inhibition in assay [10] and in assay [12] were -3.75% [at 5.62 µM] and 5.3% [at 5.58 µM], respectively. The activity change, negative = inhibition in assay [15] was 1.36% [at 8.39 µM]; in assay [16], -8.88% [at 8.39 µM].
For `C[C@@H](C1=C(CCN(C)C)Cc2ccccc21)c1ccccn1`, the Potency entry in assay [1], in assay [2], in assay [3], in [4], in assay [18] and in [7] was “inactive” throughout. The Potency result in assay [10], in assay [11], in assay [13], in [14], in assay [15] and in assay [16] was “inactive” each time. The Potency entry in [19] is “inactive”.
Take `C=Cc1ccc(C=C)cc1`: the Potency result in assay [1], in [2], in assay [3], in assay [4], in [18] and in assay [7] was “inactive” each time. In addition, the Potency result in [11], in assay [12], in assay [13], in [15], in assay [16] and in assay [17] was “inactive” throughout. Further, the Potency entry in assay [19] is “inactive”.
As to `c1ccc(Sc2ccccc2)cc1`, the Potency result in assay [1], in assay [3], in [4], in assay [18], in assay [8] and in assay [10] was “inactive” each time. The Potency result in assay [11], in assay [12], in assay [13], in assay [15], in [16] and in [17] was “inactive” throughout. Besides, in assay [19], the Potency entry was “inactive”. In [2], the Potency was 68.6 µM (active).
Consider `O=C=NCC1CCCC(CN=C=O)C1` (centres undefined), for which the Potency result in [1], in [2], in [3], in [4], in [18] and in assay [8] was “inactive” each time. Also, the Potency result in assay [10], in assay [11], in assay [13], in assay [14], in assay [15] and in [16] was “inactive” throughout. For the same molecule, the Potency result in assay [17] and in [19] was “inactive” throughout.
As to `Cc1[nH]nc2c1N=C(c1ccccc1Cl)c1cc([N+](=O)[O-])ccc1N2`, the Potency in assay [1] was 24.3 µM (active); in [2] it was 54.5 µM (active); in [16] it was 21.7 µM (active). Also, the Potency result in [3], in assay [4], in assay [18], in assay [10], in [11] and in assay [12] was “inactive” in each case. Moreover, the Potency result in assay [13], in assay [15] and in [17] was “inactive” in each case.
Regarding `c1ccccc1`, the Potency result in assay [1], in assay [2], in assay [3], in assay [4], in assay [18] and in assay [10] was “inactive” in each case. Also, the Potency result in [11], in assay [12], in [13], in [14], in [15] and in [16] was “inactive” throughout. For the same molecule, the Potency entry in assay [17] and in [19] was “inactive” in each case.
Regarding `Clc1nc2ccccc2nc1Cl`, the Potency result in [1], in [3], in [4], in assay [6], in [8] and in [10] was “inactive” in each case. The Potency entry in assay [11], in assay [12], in [13], in assay [14], in assay [15] and in assay [16] was “inactive” throughout. Moreover, the Potency entry in assay [17] and in assay [19] was “inactive” each time. Besides, in assay [2], the Potency was 55.1 µM (active).
For `C=C1C(C)(C)[C@@]2(Cl)C(Cl)[C@]1(Cl)C(Cl)(Cl)C2(Cl)Cl` (some centres undefined), the Potency was 47.7 µM (active) in assay [1], 9.51 µM (active) in assay [2] and 40 µM (active) in assay [8]. In addition, the Potency result in assay [3], in assay [4], in assay [10], in assay [11], in assay [13] and in [16] was “inactive” throughout. For the same molecule, the Potency result in assay [17] and in [19] was “inactive” each time.
Turning to `N=C(N)S(=O)O`, the Potency result in assay [1], in assay [2], in [3], in [4], in assay [6] and in assay [7] was “inactive” throughout. Also, the Potency result in [8], in assay [11], in assay [12], in [13], in assay [15] and in [16] was “inactive” each time. In addition, the Potency result in [17] and in assay [19] was “inactive” in each case.
As to `CCCCCCCCCCCCCCCCCCNC(=O)OC1CCN(C(=O)OC[C@H](COC(=O)N(Cc2cccc[n+]2CC)C(=O)c2ccccc2OC)OC)CC1`, the Potency in assay [1] was 10.6 µM (active). The Potency result in assay [2], in assay [3], in assay [4], in [5], in [6] and in assay [7] was “inactive” in each case. The Potency entry in [8], in [10], in assay [11] and in assay [13] was “inactive” throughout.
Consider `Cc1ccc(Nc2c(F)cccc2Cl)c(CC(=O)O)c1`, for which the Potency entry in [1], in [2], in assay [3], in [4], in assay [6] and in assay [7] was “inactive” throughout. In addition, the Potency entry in assay [8], in [10], in [11], in assay [12], in [13] and in assay [14] was “inactive” throughout. The Potency result in assay [15], in [16], in assay [17] and in assay [19] was “inactive” each time.
